HCMV inh: blocks human cytomegalovirus replication | hit rate 4.5% among 410,000 | HFF cells, HCMV-luciferase reporter, 72 h; stronger effect = lower value | activity change, negative = inhibition, % at 57.5 µM; in the data active = activity change below about -60%; inconclusive = no clear call, values can overlap the other calls; inactive = above about -39%
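Steps: HFFs plated, 16 h 37C; compounds added; HCMV-luciferase added to MOI 1 PFU/cell; 72 h 37C; OneGlo reagent, 5 min room temperature; luminescence read, normalized to controls.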
Marburg entry inh: inhibitors of Marburg virus binding or cell entry; Marburg virus pseudotyped entry inhibition, cell reporter; hit rate 1.8% among 300,000; Potency, µM (highest dose often 37.8 µM), actives largely listed as inhibitors; calls by dose curve; tested in HEK293 cells
HCV inhibitor: HCV inhibition; Huh7.5.1 HCVcc-Cre infection, luciferase reporter, 44 h; Potency, µM (doses to about 41.8 µM), actives largely listed as inhibitors; hit rate 3.4% among 340,000; active = well fitted inhibition curve with a large enough effect; inconclusive = small, poorly fitted or top-dose-only effect, or another doubt; inactive = no such curve, though single readings can be large or run the other way
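After 44 h co-culture of compound, cells and HCVcc-Cre (~0.5 moi), substrate is added for 15 min at room temperature and luciferase measured over 15 sec. Cells were seeded at 1,000/well and pre-cultured 4 h.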
FMDV antiviral: foot and mouth disease virus antiviral activity | AID 1159524 | Potency, µM (doses to about 57.9 µM), most hits filed as inhibitors | FMDV antiviral cell-based qHTS | hit rate 1.2% among 410,000; calls by dose curve; tested in HEK293T cells; note: read-out not given here; nearly all actives have a fitted effect of over 45% in size
SARS PLpro yeast: inhibitors of SARS-CoV papain-like protease in yeast. hit rate 0.19% among 330,000. S. cerevisiae expressing SARS-CoV PLpro, growth rescue. AID 485353. Potency, µM (titrated, usually from 32.9 µM), usual class: activators; calls by dose curve; note: nearly all actives have a fitted effect of over 55% in size
LASV entry inh: inhibitors of Lassa virus binding or cell entry. Lassa virus pseudotype entry inhibition, cell reporter. Potency, µM (series often up to 37.9 µM), usual class: inhibitors. hit rate 1.2% among 300,000. AID 540256; calls by dose curve; tested in HEK293 cells; note: nearly all actives have a fitted effect of over 50% in size
A number is an active result; [ ] = another dose, or the depositor's remark. Most compounds without a hit are left out; they make up all but 8% or so of the library.

For CCN(CC)S(=O)(=O)c1ccc(C)c(NC(=O)CNc2cccc(S(=O)(=O)N3CCCC3)c2)c1 the results were HCMV inh inconclusive, Marburg entry inh inactive, HCV inhibitor 10µM, FMDV antiviral inconclusive, SARS PLpro yeast inactive and LASV entry inh inactive.
`CCOC(=O)N1CCN(C(=O)c2cc(S(=O)(=O)N3CCc4ccccc43)ccc2OC)CC1` gave HCMV inh inactive, Marburg entry inh inactive, HCV inhibitor inconclusive, FMDV antiviral inactive, SARS PLpro yeast inactive and LASV entry inh 1.8µM.
O=c1cc(-c2c(F)c(F)c(F)c(F)c2F)oc2ccccc12 was read as HCMV inh inconclusive, Marburg entry inh 18µM, HCV inhibitor 5µM, SARS PLpro yeast inactive and LASV entry inh inconclusive.
CCCCn1cc(S(=O)(=O)c2ccc(CC)cc2)c(=O)c2cc(F)c(N3CCOCC3)cc21 was read as HCMV inh inactive, FMDV antiviral inactive and LASV entry inh inactive.
`Cc1ccc2c(c1)CN(CCNC(=O)c1cccc(Cn3cccn3)c1)CC(C)O2` (stereo not given) gave FMDV antiviral inactive.
Screening COc1cccc(C(=O)NCCSc2c(C)[nH]c3ccccc23)c1OC returned HCMV inh inactive, HCV inhibitor 13µM, FMDV antiviral inconclusive and SARS PLpro yeast inactive.
Cc1ccc(C)c(NC(=O)CSc2nnc(CNC(=O)c3ccccc3)n2-c2ccccc2)c1 was read as HCMV inh inactive, Marburg entry inh inactive, FMDV antiviral inactive and LASV entry inh inactive.
Screening Nc1nc2ncc(CNc3ccc(C(=O)NC(CCC(=O)O)C(=O)O)cc3)nc2c(=O)[nH]1 (stereo not given) returned FMDV antiviral inactive.
Cc1ccc(OCC(=O)Nc2c(C)nn(-c3ccccc3)c2C)c(Br)c1 was read as HCMV inh inactive, Marburg entry inh inactive, HCV inhibitor inconclusive, FMDV antiviral 39.8µM, SARS PLpro yeast inactive and LASV entry inh inactive.
COc1cccc(C(=O)Nc2ccc(NC(=O)c3ccco3)nc2)c1 was read as HCMV inh inactive, Marburg entry inh inconclusive, HCV inhibitor inactive, FMDV antiviral inactive, SARS PLpro yeast inactive and LASV entry inh inactive.
Screening Cc1cccc(-c2nc3c(c(SCC(=O)N4CCOCC4)n2)Cc2c(CO)cnc(C)c2O3)c1 returned Marburg entry inh inconclusive, HCV inhibitor 11µM, FMDV antiviral inactive, SARS PLpro yeast inactive and LASV entry inh inconclusive.
COc1ccc(N2CCN(C(=O)c3cc4c(=O)n(Cc5cccs5)ccc4nc3C)CC2)cc1 was read as HCMV inh inactive, FMDV antiviral inactive and LASV entry inh inactive.
`Cc1ccc(CN2CCCn3nc(C(=O)NCCc4cccc(C)c4)cc3C2=O)cc1` gave HCMV inh inactive, FMDV antiviral inactive and LASV entry inh inactive.
For CC(=O)Nc1nonc1-c1nnc(SCC(=O)N(C)c2ccccc2)n1C the results were HCMV inh inactive, Marburg entry inh inactive, FMDV antiviral inactive and LASV entry inh inactive.
`COc1cccc(CNC(=O)c2cc3c(C)nc4ccccc4c3o2)c1` gave HCMV inh inconclusive, HCV inhibitor 6.3µM, FMDV antiviral 22µM and SARS PLpro yeast inactive.
Screening O=C(Nc1ccc2c(c1)oc1ccc(S(=O)(=O)N3CCCC3)cc12)C1CC1 returned HCMV inh inconclusive, Marburg entry inh inactive, HCV inhibitor inconclusive, SARS PLpro yeast inactive and LASV entry inh 11.6µM.
`COn1c(C)c(C)c2c3nonc3ccc21` gave HCMV inh -64.6, Marburg entry inh inconclusive, HCV inhibitor inconclusive, FMDV antiviral inactive, SARS PLpro yeast inactive and LASV entry inh inactive.
CC(C)n1ncc2c(C(=O)Nc3ccc(S(C)(=O)=O)cc3)cc(C3CC3)nc21 was read as HCMV inh inactive, HCV inhibitor 5.62µM, FMDV antiviral inactive and SARS PLpro yeast inactive.
Screening CCN(CC)CCN1C(=O)/C(=C\c2ccc(Cl)c([N+](=O)[O-])c2)SC1=Nc1ccc(OC)cc1 returned HCMV inh -99, Marburg entry inh inconclusive, HCV inhibitor inconclusive, FMDV antiviral 25µM, SARS PLpro yeast inactive and LASV entry inh inconclusive.

Assay outcomes: PubChem BioAssay, National Center for Advancing Translational Sciences (NCATS)
